Assay outcomes: PubChem BioAssay, The Scripps Research Institute Molecular Screening Center
GPR151 activ = activators of human GPR151; Q8TDV0; PathHunter beta-arrestin GPR151 cells, luminescence; activation, % at 11.2 µM; 650,000 compounds, 1% hits; AID 1508602; in the data active means activation above about 4.9%;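 further: 0% = median of compound wells and 100% = cells with positive control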
TEAD-YAP block = TEAD-YAP interaction inhibition | inhibition, % at 9.12 µM | AID 1259422 | 640,000 compounds, 1.4% hits | HEK-TIYL cells, TEAD-Gal4/YAP UAS-luciferase luminescence; in the data active means inhibition above about 32%;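 further: 0% = median of test compound wells and 100% = reference inhibitor wells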
MITF inh = blocks human microphthalmia-associated transcription factor | O75030 | AlphaScreen MITF homodimerization, bead proximity signal | inhibition, % at 2.6 µM | 650,000 compounds, 0.91% hits | AID 1259374; in the data active means inhibition above about 50%;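 further: 0% = vehicle wells with protein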
Target sequence (O75030 whole entry, looked up): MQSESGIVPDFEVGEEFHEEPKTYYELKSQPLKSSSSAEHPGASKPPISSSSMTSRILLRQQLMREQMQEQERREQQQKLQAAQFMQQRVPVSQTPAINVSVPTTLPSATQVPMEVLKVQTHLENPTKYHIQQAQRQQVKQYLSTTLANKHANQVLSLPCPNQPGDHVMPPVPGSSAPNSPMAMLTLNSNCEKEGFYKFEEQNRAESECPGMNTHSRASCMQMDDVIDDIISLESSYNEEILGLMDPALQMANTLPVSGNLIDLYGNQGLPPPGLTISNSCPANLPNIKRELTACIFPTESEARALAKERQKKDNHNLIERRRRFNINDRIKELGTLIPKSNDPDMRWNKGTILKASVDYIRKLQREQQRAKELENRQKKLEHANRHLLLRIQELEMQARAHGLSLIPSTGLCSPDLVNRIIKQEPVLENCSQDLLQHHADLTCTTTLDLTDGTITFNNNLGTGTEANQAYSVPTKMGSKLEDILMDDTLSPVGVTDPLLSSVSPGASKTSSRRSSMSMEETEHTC
FBW7 act = activators of human E3 ligase FBW7 | AlphaScreen FBW7–phospho-cyclin E peptide binding, activator screen | normalized activity (activation), % at 26.1 µM | 650,000 compounds, 0.13% hits; in the data active means normalized activity above about 1.9%;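 further: purified mutant Fbw7 with reduced substrate affinity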
An asterisk follows results filed as active. Sampled rows, rich in hits. Any-hit rate of the full collection: about 3.5%.

SMILES	GPR151 activ	TEAD-YAP block	MITF inh	FBW7 act
C=CCn1c(SCC(=O)NCc2ccc3c(c2)OCO3)nc2sc3c(c2c1=O)CCC3	-1	-11	-5	0
Nc1c(C(=O)c2ccccc2)sc2nc3c(cc12)CCCC3	-1	40*	-19	0
CN(C)c1cccc(Nc2nc(NC3CC3)c3ncn(-c4ccsc4)c3n2)c1	0	33*	0	0
CCCNc1ccnc(Nc2ccc(-n3ccnc3)cc2)n1	0	-26	-6	0
CC(=O)c1cccc(-c2nc(NCCN3CCOCC3)c3ncn(-c4ccccc4)c3n2)c1	1	66*	14	0
Cc1ccc(O)c(/C=N/NC(=O)c2ccccn2)c1	-4	-13	57*	-1
COc1ccc(CCNc2nc(SCC(=O)N3CCN(c4ccccc4)CC3)nc3ccccc23)cc1OC	1	36*	10	1
O=C(Nc1cccc(O)c1)c1cc(-c2ccc3c(c2)OCO3)on1	-5	97*	-1	0
C/C(=N\NC(=O)c1nnn(-c2nonc2N)c1-c1ccccc1)c1ccc(O)cc1O	2	43*	-2	0
Cc1ccc(C2=N/C(=C\c3ccccc3OCc3ccccc3)C(=O)O2)cc1	1	41*	-3	0
CC(C)NCCOCCOc1c(Cl)cccc1Cl	0	-18	35	0
c1csc(CNc2ncnc3nc[nH]c23)c1	2	5	0	0
Cc1ccc(NC(=S)N2CCC(N(C)CCN3CCOCC3)CC2)cc1Cl	-1	-2	8	1
COc1cccc(Nc2nc(N3CCN(c4cccc(Cl)c4)CC3)nc3c2cnn3C)c1	1	1	10	0
CCN(CC)c1ccc(NC(=O)CNCCN2CCOCC2)c(C)c1	2	2	61*	0
COc1ccc(NC(=O)CSc2ccc(C(=O)O)cn2)cc1	-1	-5	4	0
Cc1cc(NC(=O)CSc2nc3ccccc3c(=O)n2C2CCCC2)no1	2	50*	6	0
O=[N+]([O-])c1ccc(N2CCN(c3ccc([N+](=O)[O-])c4cccnc34)CC2)cc1	-1	1	21	2.3*
O=C(N1CCN(c2ccccn2)CC1)N1c2ccccc2Sc2ccccc21	-1	51*	0	1
N#CC(NC(=O)c1ccc(Cl)cc1)=C(Cl)Cl	-1	37*	32	1
CCc1cccc(CC)c1NS(C)(=O)=O	1	-2	0	0
CCOc1cc(CN2CCN(Cc3ccccc3OC)CC2)ccc1OC	3	3	29	0
COCCNc1nc(-c2ccccc2)nc2ccccc12	0	19	-3	0
Cc1cnc(Nc2ccc3ncccc3c2)nc1NCc1cccc(C(F)(F)F)c1	5	53*	7	0
CCN(CC)S(=O)(=O)c1ccc(Cl)c(C)c1	0	-1	-17	0
SMILES	GPR151 activ	TEAD-YAP block	MITF inh	FBW7 act
c1cc(-n2cnc3c(NCCN4CCOCC4)nc(N4CCC(N5CCOCC5)CC4)nc32)cs1	0	43*	-2	0
O=C(COc1ccc(Cl)cc1Br)Nc1cccc([N+](=O)[O-])c1	1	-67	-5	0
OCC1CCCN1c1nccc(NCc2cccc(C(F)(F)F)c2)n1 (stereo unspecified)	1	43*	-4	0
c1cn2c(-c3ccoc3)cnc2c(Nc2ccc3[nH]ccc3c2)n1	-3	81*	-3	0
CCN1CCN(C(=O)c2sc3ncnc(N4CCN(c5ccccn5)CC4)c3c2C)CC1	0	19	6	0
CC1=NN(c2nc(-c3ccccc3)cs2)C(=O)C1C(c1ccccc1)C(C#N)C(N)=O (stereo unspecified)	-1	76*	24	1
CCC1Oc2ccc(C)cc2N(CC(=O)O)C1=O (stereo unspecified)	0	1	2	0
O=C1CCCC2=C1C(c1cccc([N+](=O)[O-])c1)Nc1ccc(C(=O)c3ccccc3)cc1N2 (stereo unspecified)	2	54*	8	0
O=C(CN1CCN(C(=O)c2c(F)cccc2Cl)CC1)c1ccco1	3	-7	8	0
Cc1cccc(C)c1N(C)S(=O)(=O)c1ccc2[nH]cc(C(=O)NCc3cccnc3)c(=O)c2c1	3	34*	0	0
COc1cc(CN2CCN(C(=O)c3ccccc3)CC2)cc(OC)c1O	0	3	24	0
